The other results are listed elsewhere or left out. How many sequences the whole screen found active is unknown.

To fix the notation:
B1: VH:VL chains; a variant is named by its letters at X, in order (parent)
chain 1: QVQLVQSGAEVKKPGASVKVSCKASGYTFTDYXMHWVRQAPGQGLEWMGXVNPNXXXTTYNQKFEGRVTMTTDTSTSTAYMELRSLRSDDTAVYYCARXNXLDXWGQGTTVTVSS
chain 2: DIQMTQSPSSLSASVGDRVTITCSVSSSVSSIYLHWYQQKPGKAPKLLIYSTSNLASGVPSRFSGSGSGTDFTLTISSLQPEDFATYYCQVYSGYPLTFGGGTKVEIK

Variants of B1 are the subject of the experiment. Put plainly: yeast display scFab, FACS + sequencing. As to conditions: with MET. The essentials:
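Two magnetic rounds on Protein A beads coated with HGFR-Fc, followed by FACS, were used to enrich a yeast surface scFab library mutated in the heavy-chain CDRs. FACS gated the top 50% antigen-positive cells after 3 h labelling at room temperature with 1 nM HGFR-Fc and anti-Myc in PBSB plus 1% milk. Binding to the antigen was scored positive when a sequence occurred in both antigen-positive samples from deep sequencing and negative when it occurred only in the input.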
With DEAKAAVD, the antigen binding call is listed as “no binding”.

SETGGDWV: the antigen binding call is given as “no binding”. The same measure for VRGKGDWV: “no binding”; for VTGKGDGV: “no binding”.

SREAASGV: the antigen binding call was “no binding”. The same measure for YRGESSGF: “binds”; for STGKGSGV: “no binding”; for VRGKGSGF: “binds”. Turning to VTGTGSGF, the antigen binding call is listed as “no binding”. For the variant SRGKGSGV, the antigen binding call is given as “binds”. Consider VRGKGSGV, for which the antigen binding call is “binds”. For the variant ARGKGSGD, the antigen binding call is recorded as “no binding”. Take VTGTGSLV: the antigen binding call is recorded as “no binding”. With DEGGTDAA the entry was “no binding”. Consider AAEKDDLA, for which the antigen binding call is reported as “no binding”. The same measure for YRGKSSGF: “binds”; for YRAKSAVF: “binds”; for YTGTGAVF: “no binding”. For YRGKGAVF, the antigen binding call is “binds”. With FRGKGSGF the entry was “binds”; with YRKRSVVF chain 1 S115F, “no binding”; with DRAGDDVF, “no binding”. As for YRGKGSGS, the antigen binding call is recorded as “binds”. The same measure for YRGKGSGF: “binds”; for YRGKGDGS: “no binding”. The same measure for DARGGDGS: “no binding”; for FRTGDDAV: “binds”.

In the case of FRTGDDAA, the antigen binding call is “binds”. The same measure for FRTGDAGA: “binds”; for ARAGDDAV: “no binding”; for DRAGDDAV: “no binding”.

Turning to FRTGDDGA, the antigen binding call is given as “binds”. The same measure for DRGGDDAA: “no binding”; for DRTGDDVA: “no binding”; for FRETDFGA: “no binding”. Consider FATGSDGA, for which the antigen binding call is listed as “no binding”.

Take DRAGDDGA: the antigen binding call is on record as “no binding”. The same measure for DREEGDWV: “no binding”. With STAEDFVV the entry was “no binding”; with YARTGFGA, “binds”; with VRRGSFGA, “no binding”. With YAGKGFGA the entry was “no binding”; with YGAGDFGA, “no binding”.

In the case of YAGRGFGA, the antigen binding call was “no binding”. The same measure for YRKRTFGA: “no binding”; for YRRGSFGA: “binds”; for YRRGGFGA: “binds”. With SKKEDSAD the entry was “no binding”; with SKAGGDVD, “no binding”. With SEARSALD the entry was “no binding”; with YKAGGALD, “binds”. Consider YKAKGALD, for which the antigen binding call is on record as “binds”.

As to SKAGGSAD, the antigen binding call is reported as “binds”. Consider VKAGGDSD, for which the antigen binding call was “no binding”. The same measure for SKAGGALD: “binds”; for VATGDDVY: “no binding”; for VRAGAFSV: “no binding”. With DTGTGDVF the entry was “no binding”; with VEEEGDVY, “no binding”. For the variant AKTRDDVA, the antigen binding call is listed as “no binding”.

On to YGTRSYGV, for which the antigen binding call is “no binding”.

Consider YRTRGAGV, for which the antigen binding call was “binds”. The same measure for YRTRSAVV: “binds”; for YTTRGDGV: “no binding”. Take DRGGDAVV: the antigen binding call is on record as “no binding”. Turning to YRTRSAGV, the antigen binding call is given as “binds”. In the case of YRTGAAGV, the antigen binding call is “binds”. The same measure for DTGTGSGA: “no binding”; for VEGTGAGD: “no binding”. With DGGKNAVV the entry was “no binding”; with YRKGAAVV, “binds”. For YRKGGAVV, the antigen binding call was “binds”.

DAGKGAVV: the antigen binding call is “no binding”. Take YTKRSAVV: the antigen binding call is “no binding”. With YTGTSAVV the entry was “no binding”; with YAGKNAVV, “binds”; with YRARSSVV, “binds”. With YRARSAVV the entry was “binds”; with SEARSAVV, “no binding”; with VTTKSDGY, “no binding”. The same measure for YATGDDGV: “no binding”. For SEGGTDVV, the antigen binding call was “no binding”.

For VRTEDSGD, the antigen binding call was “binds”. On to VRTEDSLV, for which the antigen binding call is listed as “no binding”. Turning to VTTEASLD, the antigen binding call is given as “no binding”. The same measure for VRTEDSLD: “binds”. With VRTEDALV, the antigen binding call is on record as “binds”. VRTEDDVD: the antigen binding call is “no binding”. For the variant VAGGDALD, the antigen binding call is “no binding”.

VTGGDSGD: the antigen binding call is “no binding”. With VRTEDDLV the entry was “no binding”; with VRTEDALD, “binds”; with VRTAASGD, “no binding”. With DGGGNDLA chain 1 R87K the entry was “no binding”; with VAGTGFWV, “no binding”; with AGETGFSA, “no binding”. The same measure for VRTRSSLD: “binds”; for YRAKGALS: “binds”. YRARGALS: the antigen binding call is “binds”. Regarding YRAGGALS, the antigen binding call is given as “binds”. With YKARGALS the entry was “binds”; with DAARGDAV, “no binding”; with VEKKDYSA, “no binding”.

Take DEGGTAVA: the antigen binding call is reported as “no binding”. The same measure for DAGGAAVS: “no binding”. With YRAAGAGS the entry was “binds”; with YRAKGAGS, “binds”. Turning to DAGKGALF, the antigen binding call is “no binding”. The same measure for YRAKGALF: “binds”; for FRAGGALS: “binds”. The same measure for FTTRSALS: “no binding”; for YTGEADAS: “no binding”. With SAERSAAF the entry was “no binding”; with DAGGASSA, “no binding”. Regarding SEEEGSGV, the antigen binding call is given as “no binding”. The same measure for YRERGALS: “binds”; for YTTGGYLV: “no binding”; for YRGGGYLV: “binds”. In the case of YRGGDYLV, the antigen binding call was “binds”. On to YRGGDDLV, for which the antigen binding call is reported as “no binding”. With YEGGGDLV the entry was “no binding”; with YRGGDYSV, “no binding”. With DETEGDVF, the antigen binding call was “no binding”. The same measure for VKGEGDVY: “no binding”; for VEERDDWF: “no binding”; for SETGAALD: “no binding”. The same measure for SRGKGALD: “binds”; for SEARSSLA: “no binding”; for SEARSALA: “binds”.

SRGGSALA: the antigen binding call is “binds”.

On to SRGKGDAD, for which the antigen binding call is on record as “no binding”. With SRGGGALD the entry was “binds”; with SRGGAAWA, “no binding”. The same measure for SAGGGAGD: “no binding”; for SRGGDDVA: “no binding”. The same measure for SEARSDLA: “no binding”.

These data come from the emibetuzumab library of Makowski et al. (2022).
